# Screens: PubChem, National Center for Advancing Translational Sciences (NCATS)
# DT40 TDP1 no CPT: qHTS for Inhibitors of human tyrosyl-DNA phosphodiesterase 1 (TDP1): qHTS in cells in absence of CPT | DT40 Tdp1-/- hTDP1 cells, no CPT, ATP luminescence, 48 h | Potency, µM (top dose mostly 46.2 µM), most hits filed as inhibitors | AID 686978, 2013 | 420,000 tested, 15% active; note: nearly all actives have a fitted effect of over 55% in size
#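 Readout: luminescence from CellTiter-Glo after 30 min in the dark at RT. Cells: DT40 Tdp1-/- with stable hTDP1, 400/well. Exposure: compounds alone, ≥48 hr, 37 °C.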
# IL1B secr inh: qHTS for Inhibitors of Inflammasome Signaling: IL-1-beta AlphaLISA Primary Screen | THP-1 LPS/ATP IL-1B secretion, AlphaLISA, 16 h; active compounds read low | activity change, % at 57.5 µM | 360,000 tested, 4.7% active; in the data active = activity change below about -50%; inconclusive = mostly about -30% to -49%
#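 THP-1 cells pretreated 1 hr with compounds (up to 57.5 uM final), then stimulated with LPS (250 ng/mL final) plus ATP (1.25 mM final); secreted IL-1B measured by AlphaLISA after 16 hr, decreased signal indicating inhibition.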
# HT1080 IDH1KD tx: qHTS for induction of synthetic lethality in tumor cells producing 2HG: qHTS for the HT-1080-IDH1KD cell line; 360,000 tested, 2% active; HT-1080 IDH1 knockdown viability, ATP luminescence, 48 h; AID 686971, 2013; Potency, µM (series often up to 46.1 µM), usual class: cytotoxic
#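 Using the IDH1-knockdown HT-1080 line run in the same batch and compound series as the NT line, viability after 48 h at 37 °C was determined by CellTiter-Glo luminescence and expressed as % activity.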
# HT1080NT lethal: qHTS for induction of synthetic lethality in tumor cells producing 2HG: qHTS for the HT-1080-NT fibrosarcoma cell line; HT-1080-NT fibrosarcoma viability, CellTiter-Glo ATP luminescence, 48 h; Potency, µM (doses to about 46.1 µM), hits mostly cytotoxic; 360,000 tested, 1.6% active; AID 686970, 2013;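 note: NT is the 2HG producing partner of a matched IDH1 knockdown line; nearly all actives have a fitted effect of over 55% in size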
#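 HT-1080-NT fibrosarcoma cells (2HG-overproducing), 750 cells/well in RPMI with 5% FBS, dosed after 2 h and incubated 48 h at 37C. CellTiter-Glo luminescence normalized to DMSO and no-cell wells; concentration-response curves fitted and classed.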
# DT40 TDP1 CPT: qHTS for Inhibitors of human tyrosyl-DNA phosphodiesterase 1 (TDP1): qHTS in cells in presence of CPT; chicken DT40 Tdp1-/-;hTDP1 cells + 20 nM CPT, ATP luminescence, 48 h; Potency, µM (doses to about 46.2 µM), usual class: inhibitors; 420,000 tested, 12% active; AID 686979, 2013; note: nearly all actives have a fitted effect of over 55% in size
#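 Chicken DT40 Tdp1-/- cells complemented with human TDP1, 400 cells/well, exposed to compounds plus 20 nM camptothecin for at least 48 h at 37 C; viability read as ATP content by CellTiter-Glo luminescence.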
# A number is an active result; i = inactive; ? = inconclusive; nt = no result shown; [ ] = remark or other dose. Compounds with a hit are over-represented: about 19% of the library has one in this group of screens. Unless noted, calls come from the whole dose curve; as a rule, active = well fitted curve in the direction sought with a large enough effect; inconclusive = small, poorly fitted or top-dose-only effect, or another doubt; inactive = no such curve, though single readings can be large; an effect the other way counts as inactive or inconclusive.
SMILES,DT40 TDP1 no CPT,IL1B secr inh,HT1080 IDH1KD tx,HT1080NT lethal,DT40 TDP1 CPT
O=C(Nc1cccc(Cl)c1)c1cccnn1,i,i,i,i,i
COc1ccc(Cl)cc1NC(=O)C(C)N1CCN(c2ccccn2)CC1 (stereo unspecified),18µM,i,i,i,?
CS(=O)(=O)N1Cc2ccccc2CC1C(=O)Nc1ccccc1C(N)=O (stereo unspecified),i,i,i,i,23.1µM
CCc1c(C)sc2c1CCN(C(=O)Nc1cc(Cl)c(OC)cc1OC)C2c1ccccc1 (stereo unspecified),25.9µM,nt,nt,nt,?
Cc1ccc(-n2ncc3c(Nc4ccc5c(c4)OCCO5)ncnc32)cc1C,18µM,nt,nt,nt,21µM
O=C(Nc1ccc(N2CCN(C(=O)c3ccco3)CC2)cc1)c1ccc([N+](=O)[O-])cc1Cl,21µM,i,i,i,?
Cc1cccc(Nc2nc(N)nc(CSc3nccc(C)n3)n2)c1,i,i,i,i,i
CC(C)NCC(O)COC1C2CC3CC(C2)CC1C3 (stereo unspecified),i,i,i,i,i
COc1cccc(CC(=O)Nc2ccc3c(c2)c(=O)n(C)n3-c2ccc(C(C)(C)C)cc2)c1,?,i,i,?,26µM
COc1ccc(C#Cc2c(C=O)n(C)c3ccccc23)cc1,?,i,i,i,?
Nc1cc(OCC(F)(F)F)cc(OCC(F)(F)F)c1,i,i,i,i,i
c1ccc(NC2=NCCN2CCC2CCCCC2)cc1,?,i,i,i,23µM
CCSc1nnc(NC(=O)c2nc(S(=O)(=O)Cc3ccc(F)cc3)ncc2Cl)s1,10.3µM,-103.2,?,?,13µM
N[C@](CC1c2ccccc2Oc2ccccc21)(C(=O)O)[C@@H]1C[C@@H]1C(=O)O,i,nt,nt,nt,i
Cc1cccc(OCc2n[nH]c(=S)n2Cc2ccccc2)c1,i,i,i,i,i
CCCCCCCCC/C(=N\O)c1ccccn1,23µM,i,?,i,23µM
Nc1nc(Cl)nc2c1ncn2C1OCC(O)C(O)C1O (stereo unspecified),i,i,i,i,i
CN(C1CCCCC1)S(=O)(=O)c1ccc(C(=O)Nc2sc3c(c2C(N)=O)CC(C)(C)NC3(C)C)cc1,?,i,i,?,?
COC(=O)CC(=O)CSc1nc(C)cc(C)c1C#N,?,i,i,i,29.1µM
O=C(Nc1cccc(Cl)c1)c1cc(-c2ccc3c(c2)OCCO3)on1,11.6µM,nt,nt,nt,?
Cc1cc(=O)[nH]c(SCc2nc3ccc([N+](=O)[O-])cc3[nH]2)n1,i,i,i,i,i
Cc1ccc(NC(=O)CNc2cc(S(=O)(=O)N3CCOCC3)ccc2NCC2CCCO2)cc1F (stereo unspecified),?,i,i,i,?
COc1ccc(N(C)C(=O)c2cc3c(Cl)nc4ccccc4c3s2)cc1,21µM,-68,i,i,?
S=C(NCCc1ccccc1)Nc1c(Cl)cccc1Cl,23.1µM,-63.7,i,i,?
CN(C)S(=O)(=O)c1cccc(-c2nn(-c3ccccc3)cc2/C=C(\C#N)c2nc3ccccc3[nH]2)c1,5.8µM,i,i,i,5.2µM
SMILES,DT40 TDP1 no CPT,IL1B secr inh,HT1080 IDH1KD tx,HT1080NT lethal,DT40 TDP1 CPT
Cc1ccc(S(=O)(=O)N2CCOCC2)cc1NC(=O)COC(=O)/C=C/c1ccc(F)cc1,?,i,i,i,?
Clc1ccccc1NN=Cc1ccccn1,i,i,?,i,i
CCNC(=S)NNC(=O)c1cc(-c2ccc(OC)cc2)nc2ccccc12,4.11µM,i,18.4µM,10.3µM,3.66µM
COc1ccc(NC2c3ccccc3C(=O)N2c2cccnc2)cc1 (stereo unspecified),i,i,i,i,i
CCN1C(=O)c2ccccc2Sc2ccc(NC(=O)Nc3cc(C)cc(C)c3)cc21,6.5µM,nt,nt,nt,12µM
Cc1ccc2c(Cl)cc(Cl)c(OCC(=O)NC(C)(C)C)c2n1,23µM,i,i,i,?
Cc1ccc(CNS(=O)(=O)c2ccc(F)c(C(=O)Nc3ccc(C)c(F)c3)c2)cc1,i,nt,nt,nt,i
COc1cccc(C(=O)NCC(=O)NCc2cc(=O)n(C)c(=O)n2C)c1OC,i,i,i,i,i
O=c1oc2c3c4c(cc2c(C(F)(F)F)c1CCN1CCOCC1)CCCN4CCC3,16µM,i,i,i,16µM
CCc1cc(-c2n[nH]c(CCC(=O)O)c2-c2nc3ccccc3n2C)c(O)cc1O,i,i,i,i,i
COc1cc2c(cc1OC)C(COc1ccccc1OC)N(C(C)=O)CC2 (stereo unspecified),i,i,i,i,i
Cc1cc(C)n2nc(C(=O)Nc3cccc(S(=O)(=O)N4CCCC4)c3)nc2n1,i,i,i,i,i
NC(=S)N/N=C/c1cccnc1,i,nt,nt,nt,i
COc1cccc(C(=O)N2CCn3c2nc2ccccc23)c1,i,i,i,i,i
O=C1CCC(C(=O)N2CCC(CO)(Cc3ccc(Cl)cc3)CC2)=NN1,i,i,i,i,i
COc1cccc(CNCCSc2nnnn2C)c1OCc1ccc(Cl)cc1Cl,23.1µM,nt,nt,nt,16.4µM
O=C(CSc1nc(-c2ccco2)cc(C(F)(F)F)n1)N1CCN(c2cccc(Cl)c2)CC1,23.1µM,i,i,i,?
COc1ccc(CCNS(=O)(=O)CCNC(=O)c2ccc3c(c2)OCO3)cc1OC,i,i,i,i,i
O=C(Nc1ccc(NC(=O)c2cc([N+](=O)[O-])ccc2N2CCOCC2)cc1)c1cccs1,?,?,i,i,?
Cc1ccc(NS(=O)(=O)c2ccc(C(=O)N3CCOCC3)cc2)cc1,?,i,i,i,?
COc1ccccc1NS(=O)(=O)c1cccc(NC(=O)c2nc3nc(C)cc(C)n3n2)c1,13µM,i,i,i,23µM
Cc1c(C(=O)NCC2CC2)sc2ncnc(NCCN3CCCCC3)c12,i,nt,nt,nt,i
N=c1c(C(=O)NC2CCCCC2)cc2c(=O)n3ccccc3nc2n1Cc1ccccc1,?,i,i,i,?
CCNc1ccc(C(=O)OCC)cc1NC(=O)c1cccc(S(=O)(=O)N(C)c2ccccc2)c1,4.6µM,i,i,i,16µM
Cc1nc([N+](=O)[O-])c(Br)n1CC(=O)c1ccc(F)cc1,16.4µM,-96.5,18.4µM,?,?
